This note sets out measurements from PubChem BioAssay AID651734 (Southern Research Specialized Biocontainment Screening …, 2012).

SMILES strings stand for the structures. Measured potencies and affinities stand elsewhere. Values without a mark were called inactive. How the calls were made is not given here.

A short description of this test: VEEV TC-83 cytopathic effect inhibition, confirmation, cell-based, TC-83 strain, set 7 (AID 651734). Particulars: VEEV TC-83 infected cells; series mostly up to 50 µM; inhibition: at the top concentration. Background: Protection from cytopathic effect is a common read-out in antiviral testing.
On to `COc1ccc(CNc2nc(=O)c3cccnc3s2)cc1`, for which the inhibition (in general, the change of the read-out against control, counted positive when it falls) is -4.9%.

Regarding `CCN1CCN(Cc2nc3ccc(-c4ccccn4)cc3c(=O)n2-c2ccccc2)CC1`, the “inhibition” value was 11.6%.

For `COc1ccc(Nc2nc(=O)c3cccnc3s2)cc1`, the “inhibition” value was -0.67%.

Take `CCN1CCN(C2c3ncccc3C(=O)N2c2ccccc2)CC1` (centres undefined): the “inhibition” value is 1.8%.
